SARS PLP yeast = qHTS of Yeast-based Assay for SARS-CoV PLP; S. cerevisiae expressing SARS-CoV PLpro, growth rescue; 0.19% of 330,000 active; AID 485353, 2010; Potency, µM (series often up to 32.9 µM), for inactives: at the highest dose activity, positive = growth rescue, hits mostly activators; calls by dose curve; also: 0% is about no effect; nearly all actives have a fitted effect of over 55% in size
Pf growth 96h = Primary qHTS for delayed death inhibitors of the malarial parasite plastid, 96 hour incubation. 6.9% of 320,000 active. Potency, µM (series often up to 28.7 µM), inactives show at the top dose activity change, negative = inhibition, hits mostly inhibitors. P. falciparum luciferase reporter growth, 96 h; also: % is scaled to controls: 0 for no effect and ±100 for the full control effect
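Cell-based qHTS: luciferase-tagged P. falciparum in erythrocytes (2% hematocrit, 0.05% parasitemia final) incubated with compounds for 96 hours, 37 C, 5% CO2; luciferase detection reagent then added and luminescence measured.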
Pf growth 48h = Primary qHTS for delayed death inhibitors of the malarial parasite plastid, 48 hour incubation; P. falciparum luciferase growth in erythrocytes, 48 h; 5.9% of 310,000 active; Potency, µM (top dose mostly 28.7 µM), for inactives: at the highest dose activity change, negative = inhibition, usual class: inhibitors; also: % is scaled to controls: 0 for no effect and ±100 for the full control effect
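Here the parasites carry a stable luciferase gene and grow inside erythrocytes in Albumax-based RPMI medium with compound for one erythrocytic cycle. Activity is scored as loss of luminescent signal.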
Sm TGR block = qHTS Assay for the Inhibitors of Schistosoma Mansoni Peroxiredoxins. AID 485364, 2010. Potency, µM (highest dose often 114 µM), for inactives: at the highest dose activity change, negative = inhibition, actives largely listed as inhibitors. purified TGR, DTNB reduction, TNB absorbance 405 nm. 3% of 360,000 active; also: % is scaled to controls: 0 for no effect and ±100 for the full control effect; nearly all actives have a fitted effect of over 60% in size
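TGR 20 nM + NADPH 100 uM (dispensed conc.), cpd preinc 15 min RT; start with NADPH (500 uM addition) then DTNB (15 mM addition). Kinetic TNB absorbance, 405 nm filter. Four-parameter Hill fit across titration.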
Active calls of the source: *; u = inconclusive; x = no result given; [ ] = another dose, or the depositor's remark. Most compounds without a hit are left out; they make up all but 12% or so of the library. Unless noted, calls follow the shape of the dose curve; as a rule, active = well fitted curve in the direction sought with a large enough effect; inconclusive = small, poorly fitted or top-dose-only effect, or another doubt; inactive = no such curve, though single readings can be large; an effect the other way counts as inactive or inconclusive. Potency is read from the fitted curve at half-maximal effect.

SMILES	SARS PLP yeast	Pf growth 96h	Pf growth 48h	Sm TGR block
C=CCN1C(=O)CSc2ccc(C(=O)NC(C)c3ccccc3)cc21 (stereo not drawn)	0.8%	9.28µM*	-2.0%	-12.6%
COc1cc(C(=O)Nc2ccccc2N2CCOCC2)ccc1OCc1c(C)noc1C	-0.3%	u	-15.4%	-3.1%
Cc1ccc(CSc2nc3c(c(=O)[nH]c(=O)n3C)n2CCC(C)C)cc1	5.4%	2.94µM*	x	6.6%
O=S(=O)(c1cc(F)ccc1F)N1CCN(C2CCCCC2)CC1	-0.1%	16.1%	6.6%	-2.3%
CC1(c2ccccn2)Nc2ccccc2-c2nc3ccccc3n21 (stereo not drawn)	-5.9%	8.8%[5.75 µM]	1.65µM*	-1.8%
CN1CCN(c2ccccc2NC(=O)c2cc3c(s2)-c2ccccc2OC3)CC1	-8.8%	u	10.4µM*	16.2%
CCOP(=O)(c1ccc(N(C)C)cc1)C(O)c1ccccc1 (stereo not drawn)	2.5%	x	11.7µM*	-1.0%
O=C(Nc1ccc([N+](=O)[O-])cc1)c1cc(-c2ccccn2)nc2c(Cl)cccc12	-1.4%	14.7µM*	18.5%	x
Cn1c(=O)oc2cc(S(=O)(=O)N3CCOCC3)ccc21	x	51.9%	u	-0.1%
CC(=O)c1cccc(NC(=O)COC(=O)Cn2cnc3ccccc32)c1	-1.8%	x	x	x
CCN(CC)C(=O)COC(=O)c1ccc(O)cc1	x	2.6%	8.5%	4.0%
C/C=C(\C)C(=O)O[C@H](c1cc2ccc(=O)oc2cc1OC)[C@@H](O)C(C)(C)O	1.4%	24.7%	20.4%	u
O=C(CSc1nc2ccccc2s1)N1c2ccccc2Sc2ccc(C(F)(F)F)cc21	3.7%	u	14.7µM*	3.9%
CCCCSCCCNC(=O)c1cn(C)c2ccc(S(=O)(=O)N3CCCCCC3)cc2c1=O	x	x	x	-1.3%
COc1ccccc1C1CC(c2cccs2)=Nc2ccccc2S1 (stereo not drawn)	-3.9%	10.4µM*	x	-0.2%
CCOc1ccc(S(=O)(=O)N2CCN(C(=O)c3cc(S(=O)(=O)N4CCOCC4)ccc3C)CC2)cc1	-8.6%	3.7µM*	8.28µM*	2.0%
CCOC(=O)[C@H]1[C@H]2COc3ccc(OC)cc3[C@@H]2N2C(=O)c3cc(OC)c(OC)cc3NC(=O)[C@@]12C	1.2%	u	11.7µM*	-14.7%
CC(C)CCn1c(SCc2ccc(Cl)cc2)nc2c1c(=O)[nH]c(=O)n2C	12.3%	36.0%	u	20.8%
COc1ccccc1NC(=O)CC(c1cc(OC)c(OC)c(OC)c1)N1Cc2ccccc2C1=O (stereo not drawn)	x	x	x	0.3%
CCc1nnc(NC(=O)c2ccc(S(=O)(=O)N3CCCC(C)C3)cc2)o1 (stereo not drawn)	2.2%	u	u	0.5%
Cc1noc(C)c1COc1cccc(C(=O)Nc2ccccc2N2CCOCC2)c1	6.3%	13.1µM*	u	-9.8%
CN(c1ccccc1)S(=O)(=O)c1ccc(C(=O)Nc2nnc(C3CC3)o2)cc1	7.4%	5.22µM*	11.7µM*	3.5%
CCOC(=O)c1ccc(Nc2c(-c3ccc(O)cc3)nc3nc[nH]n23)cc1	x	x	x	-14.7%
CCOC(=O)c1ccc(OC(=O)CCCCCN=C(N)N)cc1	x	4.55µM*	u	x
Oc1c(CN2CCN(c3ccccc3)CC2)cc(Br)c2cccnc12	u	u	1.85µM*	39.8µM*
SMILES	SARS PLP yeast	Pf growth 96h	Pf growth 48h	Sm TGR block
CCCCn1c(CNC(=O)C23CC4CC(CC(C4)C2)C3)nnc1SCC(=O)Nc1nnc(C)s1	4.2%	1.8%	3.0%	1.7%
COc1ccc(/C(C)=N/Nc2nc(C)c(C(C)=O)s2)cc1	9.8%	2.6%	u	-5.7%
CCn1c(=O)c2c(nc3n2CC(C)CN3CCc2ccccc2)n(C)c1=O (stereo not drawn)	9.5%	8.28µM*	11.7µM*	-4.3%
Cc1nnc(SCC(=O)NC2CCCCCC2)n1C(C)C	-3.7%	u	-9.7%	-22.6%
Cc1ccc(S(=O)(=O)N2[C@@H](c3ccc(F)cc3)C(C(=O)O)=CC[C@H]2c2ccc3c(c2)OCO3)cc1	1.2%	11.7µM*	u	-17.0%
CC(C)Oc1cccc(-c2cc(C(=O)N3CCN(c4ncccn4)CC3)c3ccccc3n2)c1	1.5%	9.28µM*	x	8.0%
CCC(C)n1c(=N)c(S(=O)(=O)c2ccccc2)cc2c(=O)n3ccccc3nc21 (stereo not drawn)	x	x	x	1.0%
COc1ccc(CC(=O)N2CCN=C2SCc2cccc([N+](=O)[O-])c2)cc1	-0.1%	u	10.4µM*	-4.3%
Cc1ccc(-n2nc3c(=O)n(CC(=O)NCCc4ccco4)nc(C)c3c2C)cc1	5.6%	8.28µM*	25.1%	u
CCN(C[C@H]1N[C@@](Cc2ccccc2)(C(=O)OC)[C@H]2C(=O)N(C)C(=O)[C@@H]12)C(=O)COc1ccccc1	-1.8%	x	x	x
C/C(=N\NC1=NCCN1)c1ccc(N)c([N+](=O)[O-])c1	3.4%	u	2.08µM*	6.3%
CN1CCN(c2ccccc2NC(=O)c2ccc(OCc3ccccc3)cc2)CC1	-2.5%	13.1µM*	7.38µM*	8.3%
Cc1ccc(C2C3CSCC=C3C(C#N)=C(N)C2(C#N)C#N)cc1 (stereo not drawn)	1.7%	50.3%	-7.4%	u
CCn1c(SCC(=O)NCCc2ccccc2)nc2sc3c(c2c1=O)CCN(C)C3	-1.4%	0.37µM*	1.65µM*	-2.7%
CCOc1ccc(Nc2nc(N)nc(CN3CCN(c4ccccc4F)CC3)n2)cc1	-0.9%	6.4%	u	-2.5%
COc1c(F)c(F)c(C(=O)Nc2ccccc2N2CCN(C(C)=O)CC2)c(F)c1F	x	93.7%	u	6.5%
C[C@@H](N)[C@@H](O)c1ccc(O)c(O)c1	x	0.601µM*	0.0%	x
Cn1c(=O)n(CCc2ccccc2)c(=O)c2c1nc1n2CCCN1CCc1ccccc1	1.0%	x	9.28µM*	6.8%
CCC(C)c1ccccc1N1CC(C(=O)N2CCN(S(=O)(=O)c3ccccc3Br)CC2)CC1=O (stereo not drawn)	2.9%	11.7µM*	u	-4.5%
CCc1ccc(-c2nc(CN3CCC(C(=O)NCc4ccc(F)cc4)CC3)c(C)o2)cc1	-4.4%	u	13.1µM*	11.7%
CCN(CC)c1nc(SCCOC(=O)Nc2ccccc2)nc(N(CC)CC)n1	-21.0%	10.4µM*	u	-14.8%
CC1=CC(c2ccc(Cl)cc2)n2nc(NC(=O)CCC(=O)O)nc2N1 (stereo not drawn)	0.8%	32.9%	23.3%	10µM*
CCc1ccc(OCC(=O)N(Cc2cccs2)c2ccc(Cl)cc2)cc1	x	x	x	-0.7%
CCC(C(=O)NC1CCCC1)N(Cc1ccco1)C(=O)Cn1nnc(-c2ccc(C)cc2)n1 (stereo not drawn)	-1.3%	9.28µM*	u	-7.8%
Cc1ccc[n+](C(C)C(=O)c2ccc(Cl)cc2)c1 (stereo not drawn)	6.0%	170.5%	u	4.3%
Cc1ccc(-n2c(SCC(=O)N3CCOCC3)nnc2-c2cccnc2)cc1C	-1.4%	u	0.2%	4.7%

Compound activity: PubChem, National Center for Advancing Translational Sciences (NCATS)
